Compound activity as filed in PubChem.
SUMO Mot1 rescue = blocks SUMOylation pathway, rescuing yeast Mot1-301 growth; 320,000 tested, 1% active; S. cerevisiae Mot1-301 growth rescue, ATP luminescence, 38.5C; percent above DMSO median, 100 means doubled; growth rescue, % at 18.8 µM;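 active = every valid replicate shows activation above 250% relative to neutral control wells; inactive = the rest, any valid replicate at or below 250%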;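 note: OY570 slx delta 5 strain wells were the positive control but not used for scaling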
AI-2 QS modul = modulates the Vibrio harveyi AI-2 quorum sensing system. Vibrio harveyi JMH597 AI-2 luminescence/OD600 ratio, 9 h; active compounds read low; strain lacks LuxN and CqsS sensors; 0 = neutral-control median. 300,000 tested, 0.4% active. activity change, % at 7.5 µM; in the data active = activity change below about -75%, passing the limit was not always enough; inconclusive = no clear call, values can overlap the other calls;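 note: luminescence divided by OD600 gain over 9 h not by final OD600 alone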
HIF activator = HIF pathway transcriptional activation | U2OS HRE-luciferase reporter, luminescence; normalized: DMSO 0%, desferrioxamine 100% | activation, % at 7.5 µM (by protocol) | 300,000 tested, 0.32% active | AID 1910;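 active = mean activation of at least 10% of the iron chelator positive control signal, with at least half of replicates also reaching 10%; inconclusive = mean and replicate majority disagree about reaching 10%; inactive = mean and most replicates under 10%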
ALR inh = inhibitors of human sulfhydryl oxidase ALR | P55789 | purified ALR, DTT oxidation, H2O2 HRP-luminol luminescence | inhibition, % (no concentration beside the values) | 290,000 tested, 3.8% active;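 active = mean replicate inhibition above about 79%, with every replicate also reaching it, limit read from the data; inconclusive = only one of the two criteria met; inactive = mean below limit and not every replicate reaching it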
Target sequence (P55789 whole entry, looked up): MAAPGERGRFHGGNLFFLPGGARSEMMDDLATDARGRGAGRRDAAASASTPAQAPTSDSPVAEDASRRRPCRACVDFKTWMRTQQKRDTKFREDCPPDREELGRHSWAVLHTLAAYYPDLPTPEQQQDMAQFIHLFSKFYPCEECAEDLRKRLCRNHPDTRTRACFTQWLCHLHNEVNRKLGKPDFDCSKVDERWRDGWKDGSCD
Starred values were filed as active, the others as inactive; i = inactive; u = inconclusive; x = no result given; ! = a repeat was not active. Rows were chosen to be rich in hits. Some 4.8% of all compounds tested hit in one or more screens of this group.

SMILES	SUMO Mot1 rescue	AI-2 QS modul	HIF activator	ALR inh
Nc1ccc(N2CCCC2)c(S(=O)(=O)Nc2cccc(C(F)(F)F)c2)c1	27	x	x	18
COCCn1nnnc1C(CC(C)C)N1CCN(c2ccccc2)CC1 (stereo unspecified)	13	13	-1	93*
CCOC(=O)c1cc(S(=O)(=O)N2CCN(C3CCCCC3)CC2)cn1C	171	15	0	-5
Cc1cc(C)nc(SCc2cc(=O)c(OC(=O)c3cc([N+](=O)[O-])ccc3Cl)co2)n1	-21	13	-1	94*
CSc1nc(-c2ccc(Cl)cc2Cl)[nH]c(=O)c1C#N	-3	14	0	96*
Cc1cccc(Nc2nc(-c3ccccn3)cs2)n1	214	-37	1	89*
Cc1cc2c(cc(C(=O)O)n2C)s1	-19	43	0	79*
COC(=O)CSc1ccc2c(N)c(C(=O)OC)sc2c1	-51	6	-1	100*
CN(CC(=O)Nc1ccccc1Br)C(=O)CNC(=O)Cc1cccc2ccccc12	4	16	0	-6
Cc1cc(C)nc(NC(=O)Nc2ccc(F)cc2F)n1	6	13	2	-13
N#CC1(C#N)CC(C=O)=C(N)C1(C#N)CC(=O)C12CC3CC(CC(C3)C1)C2 (stereo unspecified)	-12	38	0	96*
CC(=O)Nc1nc(C)c(-c2csc(Nc3ccc(O)cc3)n2)s1	133	x	x	99*
COC(=O)CSc1nc2ccc(N)cc2s1	36	30	0	99*
CC1CCC(C(C)C)C2=C1C(C#N)(C#N)C(C#N)(C#N)C(c1ccccc1)N2 (stereo unspecified)	-8	12	0	94*
COc1ccccc1N1CCN(S(=O)(=O)c2c(C)[nH]c(=O)[nH]c2=O)CC1	1	32	0	97*
C=CCn1c(CNS(=O)(=O)c2ccc(Br)cc2)n[nH]c1=S	4	4	0	70
CCn1c(C)c(C)c2cc(C(=O)NC3CCCCCC3)ccc21	1	19	1	u
Cc1ccc(CCNC(=O)CS(=O)Cc2nc(-c3ccccc3F)oc2C)cc1 (stereo unspecified)	5	-1	0	99*
Cc1cc(NC(=O)CSc2cn(CC(=O)N(C(C)C)C(C)C)c3ccccc23)no1	16	25	0	98*
Cc1cc(N(C)Cc2ccccc2)nc2cc(O)ccc12	10	7	-22	98*
C=CC[C@@H](CC(=O)OC(C)(C)C)C(=O)OC[C@@H]1CCCN1C(=O)[C@@H](CC=C)CC(=O)N(CCO)Cc1ccccc1	4	x	x	-9
CCCC(NC(=O)C(C)NC(=O)CO/N=C1\C=C2CCC3C4CCC(C(C)=O)[C@@]4(C)CCC3[C@@]2(C)CC1)C(=O)O (stereo partly specified)	13	15	1	2
Cc1ccc2[nH]cc(CCNC(=O)c3ccc4c(c3)OCO4)c2c1	23	-80*	-2	28
O=C1CCCN1CCC(=O)N1CCCC(Nc2ccc(F)c(F)c2)C1 (stereo unspecified)	-3	3	1	18
O=C(Nc1ccc(S(=O)(=O)Nc2cnc3ccccc3n2)cc1)c1ccc(Cl)c([N+](=O)[O-])c1	8	33	0	x
SMILES	SUMO Mot1 rescue	AI-2 QS modul	HIF activator	ALR inh
Nn1c(COc2ccccc2F)nnc1SCC(=O)NC1CCCCC1	-16	3	0	-5
CCOc1cc(/C=C2/NC(=O)N(CC(=O)OC)C2=O)ccc1O	5	18	0	96*
CCOC(=O)C1CCCN(Cc2c(F)cccc2Cl)C1 (stereo unspecified)	-6	0	0	99*
COc1ccc(NC(=O)CSCC(=O)Nc2cc(Cl)ccc2N2CCCC2)cc1	45	-26	-16	99*
CCCN(c1ccccc1F)S(=O)(=O)c1cc(-c2cc(C)no2)ccc1OC	-17	-2	x	54
CCN(CC(=O)Nc1cccc(F)c1)CC(=O)Nc1ccccc1OC	-13	14	0	-28
COc1ccc(CCNCC(O)Cn2c3ccccc3c3ccccc32)cc1OC (stereo unspecified)	-16	4	-6	-9
O=C1C(=O)N(CCN2CCOCC2)C(c2ccccc2F)/C1=C(\O)c1ccc(S(=O)(=O)N2CCOCC2)cc1 (stereo unspecified)	2	7	-1	3
O=c1cnnc(SCc2ccc([N+](=O)[O-])cc2)[nH]1	i	20	0	100*
Cc1cc(NC(=O)c2ccco2)c(=O)n(Cc2cccc(C(F)(F)F)c2)c1	13	15	1	x
COc1ccc(CN2CCNC(=O)C2CC(=O)NCCc2nc(C)c(C)s2)c(OC)c1 (stereo unspecified)	157	10	0	x
COc1cc(/C=C/C(=O)N[C@@H](Cc2c[nH]c3ccccc23)C(=O)O)ccc1O	1	15	1	86*
COCCn1c(=NC(=O)CCS(=O)(=O)c2ccccc2)sc2cc(C(=O)OC)ccc21	49	4	0	5
O=c1[nH]c(N/N=C/c2ccc(O)cc2)nc2ccccc12	-4	26	0	95*
COc1ccc(CC(=O)Nc2nc3ccccc3s2)cc1S(=O)(=O)N1CCOCC1	3	19	0	-4
O=C(O)C1CC=CCC1C(=O)Nc1ccc2c(c1)CCC2 (stereo unspecified)	-3	13	0	18
O=C(Nc1ccccc1N1CCCC1)c1cccc(F)c1	4	7	0	99*
COc1cccc(CNC(=O)c2ccc(C3SCCS3)cc2)c1	-14	23	1	91*
Cc1ccc(NC(=O)CNC(=O)c2ccco2)cc1	5	-7	1	-1
COc1ccc(-c2n[nH]c(=S)n2Cc2ccco2)cc1	-2	2	0	97*
NC(=O)COC(=O)c1ccc2noc(-c3ccccc3)c2c1	-3	8	-20	x
CCN1C[C@@H]2[C@@H]3C(=O)N(C)C(=O)[C@@H]3[C@](CC)(C1=O)N2C(=O)c1ccc(C(C)(C)C)cc1	-17	x	x	5
Cc1oc(-c2ccccc2Cl)nc1CS(=O)CC(=O)NCCCN1CC(C)CC(C)C1 (stereo unspecified)	115	9	0	89*
Cc1ccccc1-c1nc(CS(=O)CC(=O)NC2CCCCC2)c(C)o1 (stereo unspecified)	-5	3	0	99*
O=C(CCS(=O)(=O)c1ccc(F)cc1)Nc1nc(-c2ccncc2)cs1	316	16	-1	-4
SMILES	SUMO Mot1 rescue	AI-2 QS modul	HIF activator	ALR inh
COC(=O)c1ccc(NC(=O)CSC2=NC(=O)C(c3ccccc3)C(=O)N2)cc1 (stereo unspecified)	-10	-7	-3	99*
CCn1c(SCC(=O)Nc2cc(C)on2)nnc1-c1cccc(C)c1	7	32	-1	0
CCN(CC1COc2ccccc2O1)C(=S)Nc1ccccc1 (stereo unspecified)	-15	10	0	-4
CCn1cnc2sc(C(=O)N3CCN(c4ccc(OC)cc4)CC3)c(C)c2c1=O	-5	12	-1	81*
Cc1nc(SCC(=O)N2CCCCC2)c2c(C)c(C)sc2n1	309*	25	-2	4
CC1CCN(C(=O)CSc2nc(C(C)C)nc3c2c(=O)n(C)c(=O)n3C)CC1	-7	-9	0	-4
CCOC(=O)C1=C(N)Oc2cc(O)ccc2C1c1cccc([N+](=O)[O-])c1 (stereo unspecified)	21	6	0	85*
